Laboratory results as given in PMC5540273 (PLoS ONE, 2017).

These molecules were tested on ZAP70. Conditions: concentration: 1 μM, replicates: in singlicate; n = 1.
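Note: KINOMEscan kinase panel screen.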

| SMILES | %Inh |
| --- | --- |
| COc1cc2nccc(Nc3ccc(NC(=O)c4ccc(C)cc4)c(O)c3)c2cc1OC.Cl [GW440132] | 0% |
| O=C1NC(=O)C(N2CCc3ccccc32)=C1c1ccccc1Cl [SB-373598] | 0% |
| COc1cc2ncn(-c3cc(OCC4CCCO4)c(C(N)=O)s3)c2cc1OC (centres unmarked) [GSK204607] | 0% |
| COc1cc(Nc2nccc(N3CCC(NC(=O)Nc4cc(C)ccc4C)C3)n2)cc(OC)c1OC (centres unmarked) [GSK1379762] | 0% |
| Cl.NC(=O)c1cccc(Nc2nccc(Nc3ccc(Oc4cccc(Cl)c4)c(Cl)c3)n2)c1 [GW659008] | 0% |
| COc1ccccc1CNC(=O)c1cc(C(=O)c2ccccc2C)c[nH]1 [GSK364507] | 13% |
| COc1cc2ncnc(Nc3ccc4nc(-c5ccccc5)[nH]c4c3)c2cc1OC.Cl [GW282450] | 0% |
| NC(=O)c1nnc2ccccc2c1N | 0% |
| CN1C(=O)C(Nc2ccc(Cl)c(C(=O)O)c2)=C(c2ccc(Cl)cc2)C1=O [SB-404290] | 1% |
| Cc1cccc(-c2cc(Nc3ccncc3)c3ccccc3n2)n1 [GSK223675] | 0% |
| Cc1ccc(NC(=O)Nc2cc(C(C)(C)C)nn2-c2ccccc2)cc1 [GSK1014915] | 0% |
| Cn1ccc2ncnc(Oc3ccc(Nc4nc5ccccc5[nH]4)cc3)c21 | 0% |
| CCn1c(-c2cccnc2O)nc2cnccc21 [SB-736715] | 0% |
| COc1ccc(C2=C(Nc3cccc(C(=O)O)c3)C(=O)NC2=O)cc1 [SB-390765] | 0% |
| Fc1cc(Cl)ccc1Nc1ccnc2cc(I)ccc12 [GW551191] | 0% |
| CS(=O)(=O)c1ccc(-c2c(-c3ncn[nH]3)sc(N3CCOCC3)c2C#N)cc1 | 0% |
| Cn1ccc2ncnc(Oc3ccc(NC(=O)Nc4ccccc4)cc3)c21 | 0% |
| Cc1cccc(-c2nc(Nc3ccc4[nH]ncc4c3)c3ccccc3n2)n1 [GW857175] | 31% |
| CC1=C(C(=O)Nc2cc3cn[nH]c3cc2F)C(c2ccc(C(F)(F)F)cc2)CC(=O)N1 (centres unmarked) [GSK429286] | 0% |
| Cc1cccc(-c2nc(C)cc(Nc3ccncc3)n2)n1 [GSK257997] | 0% |
| Fc1cccc(COc2nnc(-c3ccc4c(c3)CCO4)o2)c1 | 0% |
| COc1ccc(CNC(=O)NC2CCN(c3ccnc(Nc4cc(OC)c(OC)c(OC)c4)n3)C2)cc1 (centres unmarked) [GSK1379748] | 3% |
| O=C(Nc1n[nH]c2nc(-c3nccs3)c(Br)cc12)C1CCCC1 [SB-742609] | 0% |
| Cc1csc(-c2nc(Nc3ccncc3)c3ccccc3n2)n1 [GW869640] | 18% |
| O=C(Nc1n[nH]c2nc(-c3nccs3)c(Br)cc12)C1CC1 [SB-742251] | 0% |

These molecules were tested on T1, p38-alpha. Conditions: concentration: 1 μM, replicates: in singlicate; n = 1.
T1 construct: gene MAPK14

| SMILES | %Inh |
| --- | --- |
| Nc1ncnc2[nH]c(-c3ccccc3)nc12 [AH5015] | 0% |
| Cc1cc(-c2ccc3c(c2)CC[C@@H](N[C@@H](C)c2ccccc2)C3)cnc1N.Cl [GW412617] | 0% |
| Cc1ccc(-c2cc(-c3c[nH]nc3-c3ccccn3)ccn2)cc1 [GW684088] | 56% |
| O=C(Nc1n[nH]c2cc(-c3cccc(F)c3F)ccc12)C1CC1 [SB-733894] | 0% |
| O=C(Nc1ccc2c(c1)OCO2)NC1CCN(c2ccnc(Nc3ccc(F)cc3)n2)C1 (centres unmarked) [GSK1379724] | 0% |
| O=c1cc(N2CCOCC2)nc2n(Cc3cccc(Cl)c3Cl)ccn12 [GSK2286295] | 0% |
| COc1cccc(NC(=O)NC2CCN(c3ccnc(Nc4ccc(F)cc4)n3)C2)c1 (centres unmarked) [GSK1379721] | 4% |
| CSc1nn2c(=O)cc(N3CCOCC3)nc2n1Cc1cccc(C(F)(F)F)c1C [GSK2363608] | 0% |
| CN(C)CCN(C)C(=O)c1cc(-c2ccncc2)c(-c2ccc(Cl)c(O)c2)o1.Cl.Cl [SB-710397] | 82% |
| CC(C)(C)c1ccc(C(=O)Nc2cn3cc(Cl)ccc3n2)cc1 | 0% |
| COc1cc2nccc(Nc3ccc(NC(=O)c4ccc(C)cc4)c(O)c3)c2cc1OC.Cl [GW440132] | 0% |
| O=C1NC(=O)C(N2CCc3ccccc32)=C1c1ccccc1Cl [SB-373598] | 0% |
| COc1cc2ncn(-c3cc(OCC4CCCO4)c(C(N)=O)s3)c2cc1OC (centres unmarked) [GSK204607] | 0% |
| COc1cc(Nc2nccc(N3CCC(NC(=O)Nc4cc(C)ccc4C)C3)n2)cc(OC)c1OC (centres unmarked) [GSK1379762] | 0% |
| Cl.NC(=O)c1cccc(Nc2nccc(Nc3ccc(Oc4cccc(Cl)c4)c(Cl)c3)n2)c1 [GW659008] | 8% |
| COc1cc2ncnc(Nc3ccc4nc(-c5ccccc5)[nH]c4c3)c2cc1OC.Cl [GW282450] | 1% |
| NC(=O)c1nnc2ccccc2c1N | 71% |

| SMILES | %Inh |
| --- | --- |
| CN1C(=O)C(Nc2ccc(Cl)c(C(=O)O)c2)=C(c2ccc(Cl)cc2)C1=O [SB-404290] | 5% |
| Cc1cccc(-c2cc(Nc3ccncc3)c3ccccc3n2)n1 [GSK223675] | 12% |
| Cc1ccc(NC(=O)Nc2cc(C(C)(C)C)nn2-c2ccccc2)cc1 [GSK1014915] | 99.7% |
| Cn1ccc2ncnc(Oc3ccc(Nc4nc5ccccc5[nH]4)cc3)c21 | 5% |
| CCn1c(-c2cccnc2O)nc2cnccc21 [SB-736715] | 0% |
| COc1ccc(C2=C(Nc3cccc(C(=O)O)c3)C(=O)NC2=O)cc1 [SB-390765] | 4% |
| Fc1cc(Cl)ccc1Nc1ccnc2cc(I)ccc12 [GW551191] | 30% |
| CS(=O)(=O)c1ccc(-c2c(-c3ncn[nH]3)sc(N3CCOCC3)c2C#N)cc1 | 6% |
| Cn1ccc2ncnc(Oc3ccc(NC(=O)Nc4ccccc4)cc3)c21 | 0% |
| Cc1cccc(-c2nc(Nc3ccc4[nH]ncc4c3)c3ccccc3n2)n1 [GW857175] | 0% |
| CC1=C(C(=O)Nc2cc3cn[nH]c3cc2F)C(c2ccc(C(F)(F)F)cc2)CC(=O)N1 (centres unmarked) [GSK429286] | 0% |
| Cc1cccc(-c2nc(C)cc(Nc3ccncc3)n2)n1 [GSK257997] | 9% |
| Fc1cccc(COc2nnc(-c3ccc4c(c3)CCO4)o2)c1 | 15% |
| COc1ccc(CNC(=O)NC2CCN(c3ccnc(Nc4cc(OC)c(OC)c(OC)c4)n3)C2)cc1 (centres unmarked) [GSK1379748] | 12% |
| O=C(Nc1n[nH]c2nc(-c3nccs3)c(Br)cc12)C1CCCC1 [SB-742609] | 0% |
| Cc1csc(-c2nc(Nc3ccncc3)c3ccccc3n2)n1 [GW869640] | 14% |
| O=C(Nc1n[nH]c2nc(-c3nccs3)c(Br)cc12)C1CC1 [SB-742251] | 0% |
